FMDV inh: blocks foot and mouth disease virus. FMDV antiviral cell-based qHTS. Potency, µM (series often up to 57.9 µM), for inactives: at the top dose activity change, negative = inhibition, most hits filed as inhibitors. hit rate 1.2% among 410,000; calls by dose curve; tested in HEK293T cells; note: read-out not given here; potency is the fitted concentration of half-maximal effect; % is set by controls: 0 for no effect and ±100 for the full control effect; nearly all actives have a fitted effect of over 45% in size
MARV entry inh: blocks Marburg virus binding to or entry into cells; Marburg virus pseudotyped entry inhibition, cell reporter; Potency, µM (highest dose often 37.8 µM), inactives show at the highest dose activity change, negative = inhibition, actives largely listed as inhibitors; hit rate 1.8% among 300,000; calls by dose curve; tested in HEK293 cells; note: potency is the fitted concentration of half-maximal effect; % is set by controls: 0 for no effect and ±100 for the full control effect
HCV inhibitor: blocks hepatitis C virus; AID 651820; hit rate 3.4% among 340,000; Potency, µM (series often up to 41.8 µM), inactives show at the highest dose activity change, negative = inhibition, most hits filed as inhibitors; Huh7.5.1 HCVcc-Cre infection, luciferase reporter, 44 h; active = well fitted inhibition curve with a large enough effect; inconclusive = small, poorly fitted or top-dose-only effect, or another doubt; inactive = no such curve, though single readings can be large or run the other way; note: potency is the fitted concentration of half-maximal effect; % is set by controls: 0 for no effect and ±100 for the full control effect
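Cells seeded at 1,000/well and cultured 4 h, then compounds added followed by HCVcc-Cre virus (~0.5 moi). After 44 h further culture, luciferase substrate was added, plates held 15 min at room temperature, and luminescence read for 15 sec.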
Lassa entry inh: inhibitors of Lassa virus binding or cell entry | Lassa virus pseudotype entry inhibition, cell reporter | Potency, µM (doses to about 37.9 µM), without a hit: at the top dose activity change, negative = inhibition, actives largely listed as inhibitors | hit rate 1.2% among 300,000; calls by dose curve; tested in HEK293 cells; note: potency is the fitted concentration of half-maximal effect; % is set by controls: 0 for no effect and ±100 for the full control effect; nearly all actives have a fitted effect of over 50% in size
SARS PLP yeast: SARS-CoV PLP inhibition in yeast | hit rate 0.19% among 330,000 | Potency, µM (titrated, usually from 32.9 µM), for inactives: at the top dose activity, positive = growth rescue, hits mostly activators | S. cerevisiae expressing SARS-CoV PLpro, growth rescue; calls by dose curve; note: potency is the fitted concentration of half-maximal effect; 0% is about no effect; nearly all actives have a fitted effect of over 55% in size
HCMV antiviral: human cytomegalovirus inhibition; HFF cells, HCMV-luciferase reporter, 72 h; active compounds read low; activity change, negative = inhibition, % at 57.5 µM; hit rate 4.5% among 410,000; in the data active = activity change below about -60%; inconclusive = no clear call, values can overlap the other calls; inactive = above about -39%; note: % is set by controls: 0 for no effect and ±100 for the full control effect
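Human foreskin fibroblasts infected with luciferase-reporter HCMV at MOI 1 PFU/cell, compounds at two doses. Luciferase measured 72 h post infection; normalized to buffer-only basal and Salinomycin (10uM) controls.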
An asterisk follows results filed as active; ? = inconclusive; . = no result given; ! = a repeat was not active; [ ] = another dose, or the depositor's remark. Compounds with a hit are over-represented: about 8% of the library has one in this group of screens.

SMILES	FMDV inh	MARV entry inh	HCV inhibitor	Lassa entry inh	SARS PLP yeast	HCMV antiviral
Cc1cccc(-n2ncc3c2CCCC3NC(=O)c2ccc[n+]([O-])c2)c1C (stereo not given)	-26%	.	13µM*	.	6%	?
COc1ccccc1N1CCN(C(=O)c2sc3nc(-c4ccc(F)cc4)cn3c2C)CC1	0%	-3%	4.5µM*	.	-16%	-61*
CC(NS(=O)(=O)/C=C/c1ccccc1)C(=O)NCCc1ccc(S(N)(=O)=O)cc1 (stereo not given)	-7%	12%[46.1 µM]	1%	-5%[46.1 µM]	0%	-17
O=C(Nc1nnc2n1CCS2)c1ccc(F)cc1F	43%	.	.	19%[46.1 µM]	.	113
COc1ccccc1CNc1nc(NCCNC(C)=O)c2sccc2n1	-16%	.	.	.	.	20
Cc1ccc(-c2noc(CCC(=O)NCCN3CCN(Cc4ccccc4)CC3)n2)cc1	-23%	?	?	3%	-6%	?
NS(=O)(=O)c1cccc(NC(=O)c2ccc(S(=O)(=O)N3CCCCCC3)cc2)c1	-12%	-5%	?	-6%	-1%	?
CCCC(=O)N1CCN(c2ccc(NC(=O)c3ccco3)cc2)CC1	29%	25%	3.2µM*	28%	-10%	12
O=C(COC(=O)CNC(=O)c1ccc(Cl)cc1Cl)NCc1ccco1	7%	2.8µM*	15%	?	-1%	-4
COC[C@@H]1CCCN1[C@@H]1C[S+](=O)([O-])N[C@@H]1COCc1ccccc1	.	.	.	-2%[46.1 µM]	.	.
Cc1n[nH]c(C)c1N1C(=O)c2cccc3cc(Br)cc(c23)C1=O	-16%	0%	4.5µM*	-9%	13%	39
Cn1c(/N=C/c2c(O)ccc3ccccc23)nc2ccccc21	1%	7%	-2%	-5%	?	-85*
C=C1C(=O)O[C@@H]2C[C@@H](C)[C@@H]3C=CC(=O)[C@@]3(C)[C@@H](O)[C@H]12	8.9µM*!	.	1.4µM*	.	0%	-100*
CCOC(=O)CN1C(=O)CCSc2ccc(Cl)cc21	-9%	1%[46.1 µM]	-9%	-1%[46.1 µM]	0%	2
CC(=O)Nc1ccc(-c2csc(Nc3cccc(C)n3)n2)cc1	27%	-15%	13µM*	?	-1%	7
O=C(N/N=C/c1c(O)ccc2ccccc12)Nc1ccccc1	32%	.	?	.	.	-35
COc1ccccc1NC(=O)c1c(Nc2ccccc2C)sc(C(=O)Nc2cccc(Cl)c2)c1N	7.9µM*	?	13µM*	?	-15%	-97*
COc1cc(CN2CCN(c3cccc(Cl)c3)CC2)cc(OC)c1OC	-24%	-19%	-5%	-29%	2%	29
O=c1cc(C(F)(F)F)[nH]c2c(OC(F)(F)F)cccc12	?	?	11%	11%[46.1 µM]	-6%	-95*
Cc1ccc(NC(=O)C(=O)NN=C2CCCC2)cc1C	71%	?	13%	-4%	1%	-104*
CC(=O)Nc1ccc(NC(=O)c2cnc(N3CCN(Cc4cccc(C(F)(F)F)c4)C3=O)o2)cc1	.	.	.	.	.	-9
CCCCNc1oc(-c2cccs2)nc1S(=O)(=O)c1ccccc1	21%	?	10µM*	?	-9%	?
N#CCSc1nc2c(cc1C#N)CCCCCC2	-17%	-9%	?	?	-19%	-68*
OC1c2c(F)cccc2N=C2CCCCN21 (stereo not given)	0%	.	.	.	.	-6
Clc1cccc(Nc2nc(-c3ccncc3)cs2)c1	-11%	?	10µM*	?	-1%	146
SMILES	FMDV inh	MARV entry inh	HCV inhibitor	Lassa entry inh	SARS PLP yeast	HCMV antiviral
COc1cccc(NC(=O)CNC(=O)Cn2cnc3sc(C)c(C)c3c2=O)c1	4%	-8%[46.1 µM]	-9%	?	11%	-21
CCN1CCC(NC(=O)Nc2cc(Cl)ccc2OC)CC1	-4%	7.1µM*	1%	-7%[46.1 µM]	0%	-13
COc1cc(C=C(C(C)=O)C(C)=O)ccc1O	?	2%	5%	-21%	12%	16
S=C(NCCC(c1ccccc1)c1ccccc1)Nc1cccc(Cl)c1	34%	-4%	?	-28%	-15%	-34
CCOC(=O)c1ccc(N2CCCCC2)c(NS(=O)(=O)c2cccc(C(F)(F)F)c2)c1	0%	.	-20%	.	-3%	-65*
O=C(Nc1ccccc1)[C@H]1[C@H](CO)[C@H]2Cn3c(cccc3=O)[C@H]2N1C(=O)C1CC1	.	.	.	.	.	42
O=[N+]([O-])c1ccccc1Oc1ccc(Cl)c2cccnc12	-3%	?	?	?	0%	-7
CC(=O)c1sc(NC(=O)COc2ccc(C(C)C)c(C)c2)nc1C	-27%	23%[46.1 µM]	2.5µM*	4%	-5%	-38
Fc1ccc([C@H]2CCNCC2COc2ccc3c(c2)OCO3)cc1 (stereo not given in full)	-5%	.	.	.	.	.
CCOC(=O)C(=Cc1ccc(F)cc1)C(=O)OCC	.	.	.	.	-7%	.
CN(CC(=O)Nc1cccc(F)c1)CC(=O)Nc1ccccc1[N+](=O)[O-]	?	-8%	?	-12%	-4%	-87*
CC1(C)CC(=O)C=C(c2ccc(-c3cccc4c3sc3ccccc34)cc2)C1=O	-1%	.	.	.	.	-9
COc1ccc(-c2cc(C)no2)cc1S(=O)(=O)Nc1cccc(C(F)(F)F)c1	18%	.	.	-4%[46.1 µM]	.	0
Cc1onc(-c2ccccc2)c1C(=O)OCC(=O)Nc1ccc(OC(F)(F)F)cc1	?	.	11µM*	.	-7%	-24
O=C(Nc1cccc(Cl)c1)Nc1nnc(-c2ccncc2)s1	?	?	?	?	7%	-98*
Cc1ccc(O)c(NC(=O)c2cc3nc4c(c(C(F)(F)F)n3n2)CCc2ccccc2-4)c1	?	4%	6%	14%	4%	28
